Most compounds without a hit are left out; they make up all but 3.4% or so of the library.
HSF1 activator: HSF-1 activators, primary screen, NIH3T3-HGL cells, MG132 stress, luminescence, single point. 1.7% of 300,000 active. NIH3T3-HGL HSF-1 luciferase reporter, 8 h; 100% = twice DMSO control signal. activation, % at 9 µM;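 active = mean replicate activation of at least 50% with a set share of replicates each reaching 50%; inconclusive = only one of those two conditions met; inactive = mean below 50% and too few replicates reaching it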
esBAF inh: Bmi1 luciferase reporter increase in mESCs, primary screen, esBAF inhibitor project, mouse ES cells, Bmi1 luciferase knock-in, single point; 2% of 350,000 active; AID 602393, 2012; reporter increase, % at 12.5 µM; 24 h; 100% = twice the neutral-well signal; in the data active = activation above about 40%; inconclusive = no clear call, values can overlap the other calls;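 also: a rise in the Bmi1 reporter signal indicates esBAF inhibition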
Vif inh: HIV Vif self-association inhibitors, primary screen, imaging, HEK293T, single point; HEK293T cells, Vif self-association by quenched fluorescence, 24 h; inhibition, % at 7.49 µM; 0.35% of 340,000 active; AID 602346, 2012; in the data active = inhibition above about 50%, passing the limit was not always enough; inconclusive = no clear call, values can overlap the other calls; inactive = below about 31%
HSF1 inh: HSF1 inhibitors in luciferase reporter cells, primary screen, cell-based, NIH3T3, luminescence; activity change, negative = inhibition, % at 7.5 µM (by protocol); 0.77% of 300,000 active; NIH3T3-HGL HSE-luciferase, MG132-induced, luminescence 8 h; hits give low values;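 active = more than half of replicate wells show activity change below -50%, luminescence cut by over half; inconclusive = some wells, but at most half, below -50%; inactive = no replicate well below -50%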;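 also: luciferase reports HSF-1 transcriptional activity via heat shock element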
Of the large screens only hits and unclear results are named; the others gave an inactive call.

CNC(=S)N(Cc1ccc(Cl)cc1)Cc1cccs1	HSF1 activator 54 (no result: esBAF inh)
CCN(CC)c1ccc(/C=N/NC(=O)c2ccc3c(c2)OCCO3)cc1	HSF1 inh -52 (no result: esBAF inh)
CCSc1nnc(NC(=O)COc2ccccc2[N+](=O)[O-])s1	esBAF inh 48.6
Cc1ccc(C)c(NC(=O)C2CC(O)CN2C(=O)Oc2ccccc2)c1 (stereo unspecified)	HSF1 activator 67 (no result: esBAF inh)
c1coc(C2Nc3ccccc3C3OCCC23)c1 (stereo unspecified)	none
C[C@H](CO)N1C[C@H](C)[C@H](CN(C)Cc2ccc(C(=O)O)cc2)OCCCC[C@H](C)Oc2ccc(NC(=O)c3ccccc3)cc2C1=O	none (no result: HSF1 activator, Vif inh, HSF1 inh)
COc1ccc(/C(N)=N/OC(=O)CSc2ccccc2)cc1	none (no result: esBAF inh)
Cn1c(-c2ccc(C(C)(C)C)cc2)n[nH]c1=S	esBAF inh 50
CN(C)S(=O)(=O)c1ccc(C(=O)OCCN=C2NS(=O)(=O)c3ccccc32)cc1	none (no result: Vif inh)
O=C(CCCOc1ccc(Cl)cc1Cl)Nc1ccccc1C(=O)O	esBAF inh 78.9
O=C(Nc1ccccc1)C(=O)c1c[nH]c2ccccc12	HSF1 activator 67.9
C/C=C/c1cnc2c(c1)C(=O)N([C@@H](C)CO)C[C@H](C)[C@H](CN(C)C(=O)C1CC1)O2	none (no result: HSF1 activator, Vif inh, HSF1 inh)
O=C(NC1=NCCS1)C1CC(=O)N(c2ccc(F)cc2)C1 (stereo unspecified)	HSF1 activator 86.8
CC(=O)C1=C(C)NC2(O)c3ccccc3C(=O)C12O (stereo unspecified)	HSF1 activator 61.6
CN1C(=O)c2cc(NC(=O)Cc3cccs3)ccc2OC[C@H]2O[C@@H](CC(=O)O)CC[C@H]21	none (no result: HSF1 activator, Vif inh, HSF1 inh)
O=C(O)CSc1c2c(nc3cc(C(=O)NCCN4CCOCC4)ccc13)CCC2	none (no result: esBAF inh, Vif inh)
O=C(N[C@@H](Cc1ccccc1)C(=O)NC1CCCCCC1)c1ccco1	esBAF inh 45
CC(=O)c1ccc(NC(=O)CSc2nc(C3CC3)nc3ccccc23)cc1	Vif inh 51
CN1CCN(C(=O)C[C@@H]2CC[C@@H]3[C@H](COc4ccc(NC(=O)c5cscn5)cc4C(=O)N3C)O2)CC1	none (no result: HSF1 activator, Vif inh, HSF1 inh)
O=c1[nH]nc(-c2ccc(NCCCO)c([N+](=O)[O-])c2)c2ccccc12	none
O=C(CC1CC2CCC1C2)Nc1nc(-c2ccccn2)cs1 (stereo unspecified)	none (no result: esBAF inh)
COc1ccc(OCc2nnc(SCC(=O)Nc3cccc(Cl)c3)o2)cc1	Vif inh 51
Cc1noc(C)c1NC(=O)N(C)C[C@@H]1Oc2c(NC(=O)Nc3ccc(C(F)(F)F)cc3)cccc2C(=O)N([C@H](C)CO)C[C@H]1C	none (no result: HSF1 activator, Vif inh, HSF1 inh)
OCCC1CN(C2CCSCC2)CCN1C1CCCC1 (stereo unspecified)	none (no result: esBAF inh)
C[C@@H]1CCCCO[C@@H](CN(C)C)[C@H](C)CN([C@H](C)CO)C(=O)c2cc(NS(=O)(=O)c3ccc(F)cc3)ccc2O1	none (no result: HSF1 activator, Vif inh, HSF1 inh)
Clc1ccc(CNC2CCN(Cc3ccccc3)CC2)cc1	HSF1 activator 81
O=C(N/N=C/c1cc(Br)c(O)c(Br)c1O)c1ccc2c(c1)OCCO2	esBAF inh 43.4
COc1ccc(-c2ccccc2C2=CC(=O)CC(C)(C)C2=O)cc1	none (no result: HSF1 activator, Vif inh, HSF1 inh)
COc1ccc(NC(=O)N(C)C[C@H]2Oc3ccc(NC(=O)Cc4ccccc4)cc3C(=O)N([C@H](C)CO)C[C@H]2C)cc1	none (no result: HSF1 activator, Vif inh, HSF1 inh)
COc1cc(-c2nnc(SC/C=C/c3ccccc3)n2N)cc(OC)c1OC	HSF1 activator 79
CC(=O)OC[C@H]1O[C@@H](n2ncc(=O)[nH]c2=O)[C@H](OC(C)=O)[C@@H]1OC(C)=O	esBAF inh 48
O=C(O)c1cc(N/N=C/c2cccc3ccccc23)ccc1Cl	esBAF inh 80
Clc1ccc(CSc2ncn(-c3ccccc3)n2)cc1	esBAF inh 58
O=C(NCCCSc1ccccc1)c1cccnc1	none
C[C@@H]1CN([C@@H](C)CO)C(=O)c2ccccc2-c2ccccc2CO[C@H]1CN(C)C(=O)NC1CCCCC1	none (no result: HSF1 activator, Vif inh, HSF1 inh)
C[C@H](CO)N1C[C@H](C)[C@@H](CN(C)C(=O)Nc2ccc(F)cc2)OCCCC[C@H](C)Oc2ccc(NC(=O)Nc3ccc4c(c3)OCO4)cc2C1=O	esBAF inh 50 (no result: HSF1 activator, Vif inh, HSF1 inh)
C[C@@H]1CCCCO[C@@H](CN(C)CC2CC2)[C@H](C)CN([C@@H](C)CO)C(=O)c2cc(NC(=O)c3ccncc3)ccc2O1	none (no result: HSF1 activator, Vif inh, HSF1 inh)
C[C@H](CO)N1C[C@H](C)[C@H](CN(C)C(=O)c2ccc(F)cc2)Oc2ncc(-c3ccncc3)cc2C1=O	none (no result: HSF1 activator, Vif inh, HSF1 inh)
O=C(N1CCCCC1)N1CCN(S(=O)(=O)c2ccccc2)CC1	HSF1 inh -71
O=C(NCc1ccc2c(c1)OCO2)c1nc(S(=O)(=O)Cc2ccccc2)ncc1Cl	HSF1 inh -89
Cc1cc(/C=C2\SC(=O)N(C)C2=O)c(C)n1-c1ccc(O)cc1	HSF1 inh -70.2
C[C@H]1CN([C@@H](C)CO)S(=O)(=O)c2ccc(-c3cncnc3)cc2O[C@H]1CN(C)C(=O)c1cccc(F)c1	none (no result: HSF1 activator, Vif inh, HSF1 inh)
CCC(=O)C1CCCN(C(=O)c2ccc3nc(-c4cccc(OC)c4)oc3c2)C1 (stereo unspecified)	HSF1 inh inconclusive
CO[C@H](C(=O)N(C)C[C@@H]1OCc2ccccc2-c2c(n(C)c3ccccc23)C(=O)N([C@@H](C)CO)C[C@@H]1C)c1ccccc1	none (no result: HSF1 activator, Vif inh, HSF1 inh)
O=c1c2ccccc2nc(N/N=C/c2c(O)ccc3ccccc23)n1O	none
CC(C)NC(=O)NCC[C@@H]1CC[C@H](NC(=O)Nc2ccccc2)[C@H](CO)O1	none (no result: HSF1 activator, Vif inh, HSF1 inh)
CCCCn1c(O)c(/C=C/C=C/C=Nc2ccccc2)sc1=S	none (no result: esBAF inh)
O=C(COC(=O)c1cc2ccccc2oc1=O)Nc1ccc(F)cc1F	esBAF inh 46
COc1ccc(OCc2cc(C(=O)N(C)CC3CCCCO3)no2)c(Cl)c1 (stereo unspecified)	esBAF inh 41.4
N#Cc1ccc(/C=N/NC(=O)c2cc(-c3cccs3)nc3ccccc23)cc1	HSF1 activator 59.5 (no result: esBAF inh)
O=C(COc1ccc(Cl)cc1)Nc1ccc(Cl)cn1	none
CC(C(=O)Nc1ccc2c(c1)OCCO2)n1nnc(-c2ccccc2)n1 (stereo unspecified)	none (no result: esBAF inh)
CCCCOc1ccc(C(=O)Nc2ccc3c(c2)OCO3)cc1	esBAF inh 42
Cc1nc2cc3ccccc3cc2s1	none (no result: HSF1 activator, HSF1 inh)
O=C(O)c1cccc(N/N=C/c2cc(Br)cc(Br)c2O)c1	esBAF inh 77
C[C@H]1CCC(=O)N(CCSc2ccc(Br)cc2)CC1	esBAF inh 53 (no result: HSF1 activator, HSF1 inh)
C[C@@H]1CCCCO[C@@H](CN(C)C(=O)Nc2ccc(F)cc2)[C@H](C)CN([C@@H](C)CO)C(=O)c2cc(NC(=O)Nc3ccc4c(c3)OCO4)ccc2O1	none (no result: HSF1 activator, Vif inh, HSF1 inh)
O=C(CNC(=O)c1ccc2c(c1)OCCO2)N/N=C/c1ccc(Cl)cc1	none (no result: esBAF inh)
C[C@@H]1CN([C@H](C)CO)C(=O)Cc2cc(NS(=O)(=O)c3cn(C)cn3)ccc2O[C@H]1CN(C)Cc1ccc(Cl)c(Cl)c1	none (no result: HSF1 activator, Vif inh, HSF1 inh)
O/C(=C\c1nc2ccccc2nc1/C=C(\O)c1ccccc1)c1ccccc1	none
Cc1ccc2c(c1)NC(=O)c1cccnc1N2	esBAF inh 63
O=C(NCC(=O)N1CCN(S(=O)(=O)c2cccs2)CC1)c1ccc(Cl)cc1	Vif inh 58
CCc1ccc(CN(C)C(=O)CCc2nc3ccccc3n(-c3ccc(OC)cc3)c2=O)cc1	HSF1 activator 70.3 (no result: esBAF inh)
CN1CCN(C(=O)C[C@@H]2C[C@@H]3c4cc(NC(=O)NC5CCCC5)ccc4O[C@@H]3[C@@H](CO)O2)CC1	none (no result: HSF1 activator, Vif inh, HSF1 inh)
Cc1c(C(=O)NCc2ccco2)sc2nc(-c3ccccc3)cn12	esBAF inh 48
COc1ccc(S(=O)(=O)N(C)C[C@H]2Oc3c(NC(=O)c4ccc(-c5nccs5)cc4)cccc3C(=O)N([C@H](C)CO)C[C@@H]2C)cc1	none (no result: HSF1 activator, Vif inh, HSF1 inh)
CC(C)NC(=O)Nc1ccc2c(c1)C(=O)N([C@@H](C)CO)C[C@@H](C)[C@H](CN(C)CC1CCCCC1)OCCCC[C@H](C)O2	none (no result: HSF1 activator, Vif inh, HSF1 inh)

High-throughput results: PubChem, Broad Institute
